For assay [1], the target named is Glutathione peroxidase 1 (Homo sapiens) (UniProt P07203). The assay can be described thus: Primary qHTS Assay for Inhibitors of Recombinant Selenoprotein Glutathione Peroxidase 1 (GPX1) (AID 1845191). For activity, negative = inhibition: % is set by controls: 0 for no effect and ±100 for the full control effect. Note: nearly all actives have a fitted effect of over 65% in size. The method, boiled down:
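Recombinant GPX1 (10 nM final) was preincubated with compound for 30 min at room temperature, then reacted with 1 mM GSH, 0.5 mM CHP, 0.5 mM NADPH and 100 nM glutathione reductase; NADPH fluorescence (340/450 nm) was read at 0 and 15 min.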
(In general: qHTS replaces the single test concentration by a dilution series.)

The target in assay [2] is Phospholipid hydroperoxide glutathione peroxidase GPX4 (Homo sapiens) (UniProt P36969). In words: Primary qHTS Assay for Inhibitors of Recombinant Selenoprotein Glutathione Peroxidase 4 (GPX4) (AID 1845192). Note: nearly all actives have a fitted effect of over 65% in size. Note: potency is the fitted concentration of half-maximal effect. The method, boiled down: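 GR-coupled readout: 100 nM GR, 1 mM GSH, 0.5 mM NADPH; NADPH fluorescence (ex 340/em 450 nm) read at t=0 and after 15 min RT. GPX4 200 nM, preincubated 30 min with compound; substrate 0.5 mM CHP.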

The target of assay [3] is Luciferin 4-monooxygenase (Photinus pyralis) (UniProt P08659). The assay can be described thus: Primary firefly luciferase (FLuc) qHTS assay for identification of artifact compounds. (AID 1845220). Note: nearly all actives have a fitted effect of over 60% in size. The method, boiled down:
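In this counter-screen for luciferase artifacts, test compounds met substrate (10 uM each luciferin and ATP) before 10 nM enzyme started the reaction. Light output was measured 5 min later.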

Assay [4] is described as follows: Primary fluorescence-based thiol-reactive (MSTI) qHTS assay for identification of artifact compounds. (AID 1845221).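 Note: series mostly up to about 54 µM; thiol-reactive compounds lower the probe fluorescence signal; nearly all actives have a fitted effect of over 65% in size.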 The essentials: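 Reactivity toward the thiol probe MSTI (4 uM) is scored by fluorescence at Ex/Em 525/598 nm after 1 h at room temperature. Acetyl-MSTI and MSTI define the activity scale.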
For assay [5], the system named is Nanoluciferase (engineered Oplophorus gracilirostris luciferase). The assay can be described thus: Primary Nanoluciferase (NLuc) qHTS assay for identification of artifact compounds. (AID 1845222).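 Note: NLuc secreted into diluted conditioned medium of S16 cells; series mostly up to about 54 µM; 0% = DMSO and -100% = no enzyme.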 The method, boiled down: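 Using secreted nanoluciferase in S16 culture medium (0.22 um filtered, 1:55 dilution), compounds were preincubated 15 min at RT. Signal was generated with Nano-Glo reagent (1:100) over 5 min.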

Assay [6] can be described thus: Primary redox qHTS assay for identification of artifact compounds. (AID 1845223).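 Note: 0% = DMSO and 100% = reference compound.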 The essentials: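 Amplex Red (25 uM) and HRP (250 mU/mL) in HBSS, with compounds for 15 min, then 250 uM DTT for 30 min, room temperature, dark. Fluorescence 525/598 nm read; normalized to DMSO and 10 uM DA3003; Hill fit.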
For assay [7], the target named is Cytochrome P450 3A4 (Homo sapiens) (UniProt P08684). In words: qHTS for inhibitors of CYP3A4 against the NCATS DSHEA and TCM libraries (AID 1919971).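 Note: % is set by controls: 0 for no effect and ±100 for the full control effect; inhibition lowers luminescence from luciferin made by CYP3A4.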 The method, boiled down:
(§1)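 Luminescent P450-Glo readout. Enzyme plus pro-luciferin substrate in manufacturer buffer (typically 100 mM KPO4); 15 min RT preincubation; 1x NADPH regenerating system, 30-45 min RT in the dark; detection reagent 30 min.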

The target in assay [8] is Cytochrome P450 2C9 (Homo sapiens) (UniProt P11712). The assay can be described thus: qHTS for inhibitors of CYP2C9 against the NCATS DSHEA and TCM libraries (AID 1919973).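 Note: luminogenic pro-luciferin CYP2C9 substrate turned into luciferin with NADPH regeneration; series mostly up to about 34 µM; % is set by controls: 0 for no effect and ±100 for the full control effect.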 The essentials: as §1
The target in assay [9] is Cytochrome P450 2D6 (Homo sapiens) (UniProt P10635). In words: qHTS for inhibitors of CYP2D6 against the NCATS DSHEA and TCM libraries (AID 1919972). Note: % is set by controls: 0 for no effect and ±100 for the full control effect. The method, boiled down:
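Steps: enzyme plus luciferin substrate dispensed; test substances pinned; 15 min RT; 1x NADPH regenerating solution added, 30–45 min RT protected from light; detection reagent, 30 min RT; luminescence measured. Minus-enzyme wells as background.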

SMILES strings stand for the structures. Values without a mark were called inactive. Results filed as inconclusive are left out. The source made the active and inactive calls. Calls come from the whole dose curve; as a rule, active = well fitted curve in the direction sought with a large enough effect; inconclusive = small, poorly fitted or top-dose-only effect, or another doubt; inactive = no such curve, though single readings can be large; an effect the other way counts as inactive or inconclusive.

Chain of Phospholipid hydroperoxide glutathione peroxidase GPX4 (Homo sapiens) (P36969 whole entry, looked up): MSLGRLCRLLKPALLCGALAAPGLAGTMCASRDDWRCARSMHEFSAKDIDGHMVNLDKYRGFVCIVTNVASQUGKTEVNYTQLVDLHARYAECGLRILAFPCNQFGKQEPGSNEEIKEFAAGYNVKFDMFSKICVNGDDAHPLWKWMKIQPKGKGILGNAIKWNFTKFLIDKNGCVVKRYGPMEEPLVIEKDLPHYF
Chain of Glutathione peroxidase 1 (Homo sapiens) (P07203 whole entry, looked up): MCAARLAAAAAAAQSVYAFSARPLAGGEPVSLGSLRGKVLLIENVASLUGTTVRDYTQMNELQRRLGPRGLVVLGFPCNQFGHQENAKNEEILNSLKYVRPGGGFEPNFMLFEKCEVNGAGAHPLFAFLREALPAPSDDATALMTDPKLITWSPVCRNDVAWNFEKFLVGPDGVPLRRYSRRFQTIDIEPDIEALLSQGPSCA
Chain of Cytochrome P450 3A4 (Homo sapiens) (P08684 whole entry, looked up): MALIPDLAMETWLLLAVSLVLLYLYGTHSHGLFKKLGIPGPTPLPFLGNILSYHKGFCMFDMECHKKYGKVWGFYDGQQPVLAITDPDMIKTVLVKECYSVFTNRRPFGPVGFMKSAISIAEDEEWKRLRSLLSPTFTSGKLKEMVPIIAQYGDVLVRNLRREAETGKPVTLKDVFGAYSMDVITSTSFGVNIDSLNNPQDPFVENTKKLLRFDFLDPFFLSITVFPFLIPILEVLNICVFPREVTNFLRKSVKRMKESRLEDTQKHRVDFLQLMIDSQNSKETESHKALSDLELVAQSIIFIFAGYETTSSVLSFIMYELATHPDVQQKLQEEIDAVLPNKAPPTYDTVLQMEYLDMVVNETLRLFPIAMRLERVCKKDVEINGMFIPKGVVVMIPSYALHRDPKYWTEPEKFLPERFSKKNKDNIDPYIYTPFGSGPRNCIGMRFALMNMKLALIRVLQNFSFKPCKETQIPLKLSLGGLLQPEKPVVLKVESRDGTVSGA
Chain of Cytochrome P450 2C9 (Homo sapiens) (P11712 whole entry, looked up): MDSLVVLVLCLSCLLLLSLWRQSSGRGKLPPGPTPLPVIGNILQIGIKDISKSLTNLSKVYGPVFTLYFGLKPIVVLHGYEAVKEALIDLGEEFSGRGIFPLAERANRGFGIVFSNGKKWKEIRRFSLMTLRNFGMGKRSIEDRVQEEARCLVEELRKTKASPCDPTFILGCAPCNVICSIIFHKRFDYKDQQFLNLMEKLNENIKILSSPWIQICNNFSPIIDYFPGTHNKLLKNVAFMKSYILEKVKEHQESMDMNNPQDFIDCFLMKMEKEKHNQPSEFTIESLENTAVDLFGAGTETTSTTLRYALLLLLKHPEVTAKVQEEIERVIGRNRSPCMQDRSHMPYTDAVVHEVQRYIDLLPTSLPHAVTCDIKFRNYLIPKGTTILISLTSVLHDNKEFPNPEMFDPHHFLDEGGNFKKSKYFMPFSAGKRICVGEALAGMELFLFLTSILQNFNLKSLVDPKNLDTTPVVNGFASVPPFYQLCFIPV
Chain of Cytochrome P450 2D6 (Homo sapiens) (P10635 whole entry, looked up): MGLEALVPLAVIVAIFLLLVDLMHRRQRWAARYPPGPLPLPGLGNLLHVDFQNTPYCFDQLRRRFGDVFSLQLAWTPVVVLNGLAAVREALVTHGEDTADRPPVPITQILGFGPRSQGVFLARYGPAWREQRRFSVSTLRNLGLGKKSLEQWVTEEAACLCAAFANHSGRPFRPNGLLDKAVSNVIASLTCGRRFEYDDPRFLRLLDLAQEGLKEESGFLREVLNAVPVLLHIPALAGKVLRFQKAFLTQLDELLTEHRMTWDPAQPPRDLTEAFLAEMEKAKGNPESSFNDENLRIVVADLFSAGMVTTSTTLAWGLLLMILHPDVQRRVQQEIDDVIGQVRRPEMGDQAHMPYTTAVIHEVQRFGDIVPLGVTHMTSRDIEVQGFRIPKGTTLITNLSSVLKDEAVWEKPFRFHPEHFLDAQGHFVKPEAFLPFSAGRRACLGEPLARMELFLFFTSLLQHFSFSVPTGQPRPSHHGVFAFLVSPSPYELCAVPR

With `Clc1ccc(OCC2=NCCN2)cc1Cl`, the Potency entry in assay [1], in [2], in [3] and in assay [4] was “inactive” in each case. Further, the molecule was called inactive in [5] and in assay [6].
With `CCC(C)(OC(C)=O)C(=O)O[C@H]1[C@H](OC(C)=O)C[C@@H]2[C@@](C)([C@@H]3C[C@H]4C=CO[C@H]4O3)[C@H](C)C[C@H](OC(C)=O)[C@@]2(COC(C)=O)[C@@]12CO2` (stereo partly drawn), the Potency entry in [1], in assay [2], in assay [3] and in assay [4] was “inactive” throughout. The outcome in assay [5] and in [6] was inactive.
On to `CN(C)CCc1c[nH]c2ccc(CN3CCN(C)S3(=O)=O)cc12`, for which the Potency result in assay [1], in assay [2], in [3] and in assay [4] was “inactive” in each case. Besides, the molecule was called inactive in [5] and in assay [6].
With `Cn1ncnc1COc1nn2c(-c3c(F)cccc3F)nnc2cc1C1CCC1`, the Potency result in assay [1], in assay [2], in [3] and in assay [4] was “inactive” throughout. Moreover, the molecule was classed as inactive in assay [5] and in assay [6].
For `CC(C)[C@@H](CN1CC[C@@](C)(c2cccc(O)c2)[C@@H](C)C1)NC(=O)[C@H]1Cc2ccc(O)cc2CN1`, the Potency result in [1], in assay [2], in assay [3] and in assay [4] was “inactive” each time. The molecule was called inactive in [5] and in [6].
In the case of `COC(=O)C1(C)CCC(O)C2(C)c3c(O)cc(C(C)C)cc3C(O)C(OC(C)=O)C12` (stereo not drawn), the Potency entry in assay [1], in assay [2], in [3] and in [4] was “inactive” in each case. Moreover, the call in assay [5] and in [6] was inactive.
`CCOc1ccccc1-n1c(C(C)N2CCN(C(=O)COc3ccc(Cl)cc3)CC2)nc2ccccc2c1=O` (stereo not drawn): the Potency result in assay [1], in assay [2], in assay [3] and in assay [4] was “inactive” each time. Besides, in assay [5], the result was inactive.
Take `COC1CC(OC2CCC3(C=O)C(CCC4C3CCC3(C)C(C5=CC(=O)OC5)CCC43O)C2)OC(C)C1OC1OC(CO)C(O)C(O)C1O` (stereo not drawn): the Potency entry in assay [1], in assay [2], in assay [3] and in assay [4] was “inactive” throughout. For the same molecule, the molecule was classed as inactive in [5].
As for `C=C(CO)C(=O)O[C@H]1C/C(C)=C/CC/C(CO)=C/[C@H]2OC(=O)C(=C)[C@H]12`, the Potency result in assay [1], in [2], in [3] and in assay [4] was “inactive” each time. The outcome in assay [5] and in [6] was inactive.
Take `C[C@@](O)(COc1ccc(C#N)cc1)C(=O)Nc1ccc(C#N)c(C(F)(F)F)c1`: the Potency entry in assay [1], in assay [2], in assay [3] and in [4] was “inactive” throughout. For the same molecule, the result in assay [5] and in assay [6] was inactive.
In the case of `C/C=C(\C)C(=O)OC1CC2C(C)(C)OC(=O)CC(OC(C)=O)C2(C)C2CC(OC(=O)C(C)C)C3(C)C(c4ccoc4)CC4OC43C12C` (stereo not drawn), the Potency entry in [1], in [2], in assay [3] and in [4] was “inactive” in each case. Also, the molecule was called inactive in assay [5] and in [6].
In the case of `C=CC(C)(C)c1[nH]c2cccc3c2c1C[C@@H]1[C@@H]3[C@@H](OC(C)=O)[C@H](C)CN1C`, the Potency result in assay [1], in [2], in assay [3] and in assay [4] was “inactive” in each case. The molecule was classed as inactive in [5] and in assay [6].
As to `C/C=C(\C)C(=O)OC1CC2C(CC=C3CC(OC4CC(OC)C(OC5CC(OC)C(OC6OC(C)C(OC7OC(CO)C(O)C(O)C7O)C(OC)C6O)C(C)O5)C(C)O4)CCC32C)C2(O)CCC(C(C)=O)C12C` (stereo not drawn), the Potency result in assay [1] and in assay [2] was “inactive” each time. The outcome in [3] was “inactive [at 11.6 µM]”. Also, the activity change, negative = thiol reactive in [4] was 19.1% [at 11.5 µM]. The activity, negative = inhibition in assay [5] is 4.82% [at 11.6 µM]. For the same molecule, the redox activity (% of DA3003) in assay [6] was 4.57% [at 11.5 µM].
Take `CN1[C@@H]2CC[C@H]1CC(OC(=O)C1C=Nc3ccccc31)C2` (stereo partly drawn): the Potency entry in assay [1], in [2], in assay [3] and in assay [4] was “inactive” in each case. The call in assay [5] and in assay [6] was inactive.
For `CO[C@@H]1[C@H](O)[C@@H](O[C@@H]2C[C@H]3CC[C@@H]4C(CC[C@]5(C)[C@@H](C6=CC(=O)OC6)CC[C@]45O)[C@@]3(C)[C@H](O)C2)O[C@H](C)[C@@H]1O[C@@H]1O[C@H](CO)[C@@H](O)[C@H](O)[C@H]1O` (stereo partly drawn), the Potency result in assay [1], in assay [2], in [3] and in [4] was “inactive” in each case. For the same molecule, in [5], the molecule was classed as inactive.
`COC1=CC(=O)O[C@@H](/C=C/c2ccccc2)C1`: the result in assay [7] and in [8] was inactive.
With `CC1=C2C(=O)C3[C@@H](CC=C4C[C@@H](O)CC[C@@]43C)[C@@H]2CC[C@]12O[C@@H]1C[C@H](C)CN[C@H]1[C@H]2C` (stereo partly drawn), the Potency result in assay [2] and in [4] was “inactive” in each case. In addition, the molecule was classed as inactive in assay [5] and in assay [6].
`Cc1ccccc1-n1c(CF)nc2ccc(N)cc2c1=O`: the Potency in assay [2] was 17.8 µM (active).
`CC12CCC3C(CCC4(O)CC(O)CCC34C=O)C1(O)CCC2C1=CC(=O)OC1` (stereo not drawn): the Potency entry in assay [2], in assay [3] and in assay [4] was “inactive” in each case. Moreover, the molecule was called inactive in assay [5] and in [6].
With `O=C1C2CC=CCC2C(=O)N1SC(Cl)(Cl)Cl` (stereo not drawn), the Potency in [2] was 14.1 µM (active).
For `CC(C)CCON=O`, the Potency entry in assay [2] was “inactive”.
For the molecule `CNc1ccc2oc(C[C@H]3O[C@@]4(CC[C@H]3C)O[C@H]([C@H](C)C(=O)c3ccc[nH]3)[C@H](C)C[C@H]4C)nc2c1C(=O)O`, the Potency result in [2] is “inactive”.
As to `CC[C@H](C)[C@H]1O[C@]2(C=C[C@@H]1C)C[C@@H]1C[C@@H](C/C=C(\C)[C@@H](O[C@H]3C[C@H](OC)[C@@H](O[C@H]4C[C@H](OC)[C@@H](O)[C@H](C)O4)[C@H](C)O3)[C@@H](C)/C=C/C=C3\CO[C@@H]4[C@H](O)C(C)=C[C@@H](C(=O)O1)[C@]34O)O2`, the Potency in assay [2] was 5.01 µM (active).
The same measure, in the same setting: for `CCC1(C)CC(=O)NC(=O)C1` the value was “inactive”.
As for `O=Cc1ccco1`, in [9], the call was inactive.
For `CC(=O)O[C@H]1C[C@@H](OC(C)=O)C(C)(C)C2C[C@@H](O)[C@]3(C)C(CC[C@@]4(C)[C@H](C5=CC(=O)OC5O)C[C@H]5O[C@]543)[C@]21C` (stereo partly drawn), the Potency result in assay [1] and in [2] was “inactive” each time. The result in assay [5] was inactive.
`Cc1sc2ccccc2c1CC1=NCCN1`: the Potency entry in assay [2] is “inactive”.
Take `CC1=CC2/C=C(\C)CCC(O)C3OC(C)(C)OC3CC(=O)OC23C(=O)NC(CC(C)C)C3C1C` (stereo not drawn): the Potency entry in assay [1] and in assay [2] was “inactive” each time. The molecule was called inactive in [5] and in assay [6].
Turning to `C[C@@]12C[C@@H](c3ccoc3)OC(=O)C1CC[C@]1(C)[C@H]2[C@H]2C=C[C@]1(O)C(=O)O2` (stereo partly drawn), the Potency entry in assay [2], in [3] and in [4] was “inactive” in each case. In addition, the molecule was classed as inactive in assay [5] and in assay [6].

(Values after PubChem BioAssay (NCATS).)
